Source: paper PMC13494018

B1: design_615_ab801fab-270b-4f6a-b2b5-83c165df418c_863_dldesign_0_cycle1_af2pred (protein)
chain: AQAAEAALRTAEAVVRRAEEAIARGASPEELRALAKLAEVVAESLLAVAKTASPEQAKRLEEAAERARRAAEEARRAAERLEREAA
B2: design_615_ab801fab-270b-4f6a-b2b5-83c165df418c_1773_dldesign_0_cycle1_af2pred (protein)
chain: SETAEEARRAVERLKEAAKKLAKAGTPEHAGYAEGLVTTTTALVERLLAAGREEEALRAARRALERAERLLKKALA
B3: design_615_ab801fab-270b-4f6a-b2b5-83c165df418c_806_dldesign_0_cycle1_af2pred (protein)
chain: AAQAQAIEQLEKLIETAKELAKERPEEKEEILGKAHETAGQVLTLIAKGLQDPATAEQALKLAQAKLKEMEKKLKEAKA
B4: design_615_ab801fab-270b-4f6a-b2b5-83c165df418c_1262_dldesign_0_cycle1_af2pred (protein)
chain: KEAAEKAAEKKAEEIKKIAEIAGGAVSPEDAAKIKKEAEEKIEELKKFAKESTPEEAEKYGQELVLEFSQSATKVMVAAAKAA
B5: design_615_ab801fab-270b-4f6a-b2b5-83c165df418c_1575_dldesign_0_cycle1_af2pred (protein)
chain: GEEEEKKKKEKFEEAAEKVNKGLALASQAALADPKYQPVLAKVVELAKEAEKLKKEGKAEEALKKAEEAYEVAKKALAAVKAA
B6: design_615_ab801fab-270b-4f6a-b2b5-83c165df418c_1187_dldesign_0_cycle1_af2pred (protein)
chain: AAAEEVARRGASALAAGQNLIEMAKAASPEAAAVATAALAQAKALLAQGTPEAAEQAQQVINDAMAQVSKIMIAAA
B7: design_615_ab801fab-270b-4f6a-b2b5-83c165df418c_706_dldesign_0_cycle1_af2pred (protein)
chain: ASAARMAEIQAKGEEVAEKAKEKYKELLERLPDPEEALAEARAYLREVGAQYSGAVLGYALSLFESWAEEEL
B8: design_615_ab801fab-270b-4f6a-b2b5-83c165df418c_1266_dldesign_0_cycle1_af2pred (protein)
chain: AAALEEAKAQLKKLAEELLEKSKEAAKLGSDAAIAVTSKYVAKGSALLVQYPEVSSEPLVEAVKEASKLIKEA
B9: design_615_ab801fab-270b-4f6a-b2b5-83c165df418c_776_dldesign_0_cycle1_af2pred (protein)
chain: MEEAEEAYREAEEIKRETKAKAEAGTLTAQEAMEALARLEELREKLRELAEEEGEEAEEYYREVNEYAVEVSRIANAVFAAERAA
B10: design_615_ab801fab-270b-4f6a-b2b5-83c165df418c_1064_dldesign_0_cycle1_af2pred (protein)
chain: AREQAQQALDFALANAQLIAQRRGEAGKRLAELVQKALEADEEEALKYLEEAIRLAEELAKDPAVAALARAAILALREARRLLE
B11: design_615_ab801fab-270b-4f6a-b2b5-83c165df418c_1665_dldesign_0_cycle1_af2pred (protein)
chain: MEEEKEKEKYIKELKKAAEEAIKTAKEAAKLDPKAGGALLKYVEASGKQALENAEKGDLETAKNQLEFMKQVLEIAKGTLAALKAA
B12: design_615_ab801fab-270b-4f6a-b2b5-83c165df418c_1818_dldesign_0_cycle1_af2pred (protein)
chain: DPRAAASQALAAATADALLARLGELAGADVADRLRALLAGDAASKAEAARLARALAEEWRARNPAAAAALYGIAVLAESLAA
B13: design_615_ab801fab-270b-4f6a-b2b5-83c165df418c_1179_dldesign_0_cycle1_af2pred (protein)
chain: SPTEIAGKAVREIQELTEQAIANPETAEQLAAEAKKVAEEAGKKTGEGLAQLLKNVAAQREKEVQAALAA
B14: design_615_ab801fab-270b-4f6a-b2b5-83c165df418c_1174_dldesign_0_cycle1_af2pred (protein)
chain: ADEEDLAAAKKRLEDTKKLVEINLTMANQGPLGAKAAIASLNTQIKVLEAAKKAATPAAQPELDKAIAIAKAALAEAKAKAAA
B15: design_615_ab801fab-270b-4f6a-b2b5-83c165df418c_1503_dldesign_0_cycle1_af2pred (protein)
chain: AAALAAAQAAAGATALETLEVASKAAKAGSPEVAAEANKLAQQATQLAQQAAQGDLATAKAQLAAIQKLLAQAKELLKK
B16: design_615_ab801fab-270b-4f6a-b2b5-83c165df418c_1097_dldesign_0_cycle1_af2pred (protein)
chain: SEAMKTAGAKILTATAASLERQLAEARANPGELRPRAAALAQLAAQLAESAKAIGDEETAARLAAISAEAAALAA
B17: design_615_ab801fab-270b-4f6a-b2b5-83c165df418c_921_dldesign_0_cycle1_af2pred (protein)
chain: SAALKAALAALDAAEKAAEAADPEVAAIVRATREAVKKAPDEVAAKAAQMATAIESLAKAGFVASARATARNLLAYVSAAVAAAE
B18: design_615_ab801fab-270b-4f6a-b2b5-83c165df418c_1763_dldesign_0_cycle1_af2pred (protein)
chain: EELVERLRLMRDVVAAALAAAGLDADAFAALLEAAAAAAREDPARAVELLARVAERAEELAAKASPLQRGVLRFAVTVARGAAAALA
B19: design_615_ab801fab-270b-4f6a-b2b5-83c165df418c_1027_dldesign_0_cycle1_af2pred (protein)
chain: KEALEKAKKEAEKILKEAAEKVSPEVAKYVEEAAKQPTIEEMIHKVLLAAAKAGQVNLEDGKILLEAAEKIAAIYKKAKEE

target: CD276, Q5ZPR3
Sequence (Q5ZPR3 whole entry): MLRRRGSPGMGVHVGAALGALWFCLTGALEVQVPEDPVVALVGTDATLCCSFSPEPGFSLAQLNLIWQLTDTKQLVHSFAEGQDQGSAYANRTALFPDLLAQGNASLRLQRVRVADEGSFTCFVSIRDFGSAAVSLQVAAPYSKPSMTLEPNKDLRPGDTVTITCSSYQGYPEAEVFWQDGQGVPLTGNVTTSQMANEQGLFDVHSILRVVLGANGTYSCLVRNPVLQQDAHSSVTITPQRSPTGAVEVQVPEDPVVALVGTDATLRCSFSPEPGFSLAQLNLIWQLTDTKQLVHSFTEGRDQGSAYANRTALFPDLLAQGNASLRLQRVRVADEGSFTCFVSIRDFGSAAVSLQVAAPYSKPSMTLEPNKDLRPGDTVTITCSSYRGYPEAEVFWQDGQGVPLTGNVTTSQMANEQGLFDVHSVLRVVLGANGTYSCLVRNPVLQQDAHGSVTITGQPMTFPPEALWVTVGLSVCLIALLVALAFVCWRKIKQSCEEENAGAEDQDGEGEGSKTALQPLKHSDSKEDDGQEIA

Binding in a display sort, inactive:
B1 not found, B2 not found, B3 not found, B4 not found, B5 not found, B6 not found, B7 not found, B8 not found, B9 not found, B10 not found, B11 not found, B12 not found, B13 not found, B14 not found, B15 not found, B16 not found, B17 not found, B18 not found, B19 not found
